Source: the supplement of paper PMC13380429

Test system: Vero E6 infected with SARS-CoV-2
Assay: inhibition of SARS-CoV-2 cytopathic effect; higher = more antiviral protection, active = above 15
Details: 48 h

Measured: inhibition of SARS-CoV-2 cytopathic effect

Cc1ccccc1-n1c(CF)nc2ccc(N)cc2c1=O [afloqualone]
inactive: 1 nM -0.9% | 8.33 nM 0.95% | 100 nM -0.71% | 833.33 nM -0.49% | 10000 nM 1.46%

N[C@H](C(=O)O)c1ccc(O)c(C(=O)O)c1 [3-carboxy-4-hydroxyphenylglycine-(S)]
inactive: 1 nM -1.22% | 8.33 nM 0.105% | 100 nM -0.545% | 833.33 nM -1.18% | 10000 nM 0.39%

CCNCc1cc(C(C)(C)C)c(O)c(C(C)(C)C)c1
inactive: 1 nM 1.75% | 8.33 nM -0.5% | 100 nM 1.78% | 833.33 nM 0.46% | 10000 nM 1.14%

Oc1cc(O)c2c(c1)O[C@H](c1ccc(O)c(O)c1)[C@H](O)[C@H]2c1c(O)cc(O)c2c1O[C@H](c1ccc(O)c(O)c1)[C@H](O)C2 [procyanidin-B-2]
inactive: 1 nM 2.26% | 8.33 nM 3.77% | 100 nM 2.22% | 833.33 nM 2.06% | 10000 nM -0.73%

CC(C)c1ccc(NC(=O)Cn2cnc3c2c(=O)n(C)c(=O)n3C)cc1
inactive: 1 nM -0.13% | 8.33 nM 1.6% | 100 nM 1.39% | 833.33 nM 2.45% | 10000 nM 3.83%

CC(C)(C)c1ccc(/C=C/C(=O)Nc2ccc3c(c2)OCCO3)cc1
inactive: 1 nM -2.25% | 8.33 nM 0.94% | 100 nM 1.24% | 833.33 nM -0.32% | 10000 nM -0.3%

O=C(Nc1ccccc1)N1CCC(Cc2cnc3ccccc3c2)CC1
inactive: 1 nM -0.99% | 8.33 nM -0.47% | 100 nM 0.72% | 833.33 nM -0.2% | 10000 nM -1.47%
